Compounds without any hit were thinned out: in the full panel of roughly 79,000, 15% have a hit. Activity calls are given as the source filed them. Cut-off read from the data, not from the text of the source: active = growth inhibition above about 70%; inactive = the rest.
Legend:
[1] = NCI Yeast Anticancer Drug Screen. Data for the rad52 strain (AID 147);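 note: 0% = growth of vehicle-treated control cultures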; conditions: S. cerevisiae rad52 mutant growth inhibition, hits give high values
Summary of the method: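 The repair-mutant yeast strain was incubated with compounds, then growth was read and inhibition derived relative to vehicle.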

[2] = NCI Yeast Anticancer Drug Screen. Data for the wt1 strain (AID 149);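 note: 0% = growth of vehicle-treated wt1 cultures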; conditions: S. cerevisiae wt1 strain (SPY 50644) growth inhibition, hits give high values
Summary of the method: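 Each compound is tested on wt1 yeast and the loss of growth versus vehicle gives the inhibition value.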

[3] = NCI Yeast Anticancer Drug Screen. Data for the rad50EPP+ strain (AID 151);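 note: 0% = growth of vehicle-treated control cultures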; conditions: S. cerevisiae rad50 mutant strain, hits give high values
Summary of the method: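 Vehicle-normalised growth inhibition; rad50EPP+ yeast strain, altered in DNA damage repair, compound-treated.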

[4] = NCI Yeast Anticancer Drug Screen. Data for the mgt1 strain (AID 153); conditions: S. cerevisiae mgt1 mutant growth inhibition, hits give high values
Summary of the method: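 Vehicle-normalized growth inhibition is determined in mgt1 yeast, a strain selected for a defined alteration in DNA repair or cell cycle control.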

[5] = NCI Yeast Anticancer Drug Screen. Data for the rad50 strain (AID 155);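 note: 0% = growth of vehicle-only cultures of the same strain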; conditions: S. cerevisiae rad50 strain growth inhibition, hits give high values
Summary of the method: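 Vehicle-treated cultures provide the reference for the growth inhibition reported for compound-exposed, repair-deficient yeast.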

[6] = NCI Yeast Anticancer Drug Screen. Data for the mec2-1 strain (AID 157); conditions: S. cerevisiae mec2-1 strain, hits give high values
Summary of the method: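 Mutant yeast (mec2-1) grown with compound; growth inhibition relative to vehicle control reported.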

[7] = NCI Yeast Anticancer Drug Screen. Data for the rad14 strain (AID 159);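 note: 0% = growth of vehicle-treated control cultures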; conditions: S. cerevisiae rad14 strain growth inhibition, hits give high values
Summary of the method: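 Inhibition of growth is reported for a repair-deficient yeast mutant following compound treatment, calculated relative to cultures that received vehicle.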

[8] = NCI Yeast Anticancer Drug Screen. Data for the sgs1 mgt1 strain (AID 161);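 note: 0% = growth of cultures given vehicle only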; conditions: S. cerevisiae sgs1 mgt1 strain, hits give high values
Summary of the method: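 Growth of a repair-deficient yeast mutant was monitored after compound treatment and expressed as inhibition relative to vehicle-treated cultures.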

[9] = NCI Yeast Anticancer Drug Screen. Data for the CLN2oe strain (AID 163);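 note: 0% = growth of vehicle-only control cultures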; conditions: S. cerevisiae CLN2oe strain, hits give high values
Summary of the method: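 Compounds are applied to yeast harbouring a defined cell-cycle control change; reduced growth compared with vehicle-treated controls gives the value.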

[10] = NCI Yeast Anticancer Drug Screen. Data for the cln2 rad14 strain (AID 165);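 note: 0% = growth equal to vehicle treated cultures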; conditions: S. cerevisiae cln2 rad14 strain, hits give high values
Summary of the method: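 Readout is yeast growth inhibition versus vehicle-treated controls, using a strain with cln2 and rad14 alterations exposed to compound.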

[11] = NCI Yeast Anticancer Drug Screen. Data for the bub3 strain (AID 167); conditions: S. cerevisiae bub3 mutant strain, hits give high values
Summary of the method: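 Mutant yeast screening strain plus compound; vehicle-treated cultures serve as the 0% inhibition reference.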

[12] = NCI Yeast Anticancer Drug Screen. Data for the wt2 strain (AID 169); conditions: S. cerevisiae wt2 strain growth inhibition, hits give high values
Summary of the method: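 Against vehicle-treated controls, the growth of yeast exposed to each compound was compared, and the inhibition was recorded.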

[13] = NCI Yeast Anticancer Drug Screen. Data for the mlh1 strain (AID 171);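 note: 0% = growth of vehicle-treated control cultures of the same strain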; conditions: S. cerevisiae mlh1 strain growth inhibition, hits give high values
Summary of the method: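 Measured: yeast growth. Reference: vehicle-treated controls. Organism: strain with a defined alteration affecting DNA damage repair or cell cycle control, treated with compound.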

[14] = NCI Yeast Anticancer Drug Screen. Data for the sgs1 strain (AID 173);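 note: 0% = growth of vehicle-only control cultures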; conditions: S. cerevisiae sgs1 mutant, hits give high values
Summary of the method: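 Each compound was added to cultures of the altered yeast strain. Growth was recorded, and inhibition was derived by comparison with vehicle controls.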

[15] = NCI Yeast Anticancer Drug Screen. Data for the mlh1 rad18 strain (AID 175); conditions: S. cerevisiae mlh1 rad18 strain growth inhibition, hits give high values
Summary of the method: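 Genetically defined yeast (DNA repair-deficient) exposed to compounds; growth inhibition determined relative to vehicle.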

[16] = NCI Yeast Anticancer Drug Screen. Data for the rad18 strain (AID 177); conditions: S. cerevisiae rad18 mutant growth inhibition, hits give high values
Summary of the method: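 Vehicle-treated cultures served as the baseline for scoring compound-induced growth inhibition in DNA-repair-mutant yeast.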

[17] = at 5.0 µM (retest, dose inferred, filed as 0.5)
[18] = at 50.0 µM (retest, dose inferred, filed as 5.0)

Measured: growth inhibition

COc1ccc(C2c3cc4c(cc3OC(C)(O)C2C)OCO4)c(OC)c1 (stereo not drawn)
active: [1]; at 100.0 µM 96% | [2]; at 100.0 µM 83% | [4]; at 100.0 µM 89% | [5]; at 50.0 µM 95.5% | [5]; at 100.0 µM 98% | [6]; at 50.0 µM 94% | [6]; at 100.0 µM 94% | [7]; at 100.0 µM 98% | [8]; [18] 70% | [8]; at 50.0 µM 84.5% | [9]; at 100.0 µM 82% | [10]; at 50.0 µM 89.3% | [11]; at 100.0 µM 95% | [12]; at 100.0 µM 97% | [13]; at 100.0 µM 96% | [14]; at 100.0 µM 98% | [15]; [18] 81% | [15]; at 50.0 µM 93.5% | [16]; at 100.0 µM 97%
inactive: [1]; at 1.2 µM -1% | [1]; at 3.7 µM 1% | [1]; at 11.0 µM 3% | [1]; at 33.0 µM 10% | [2]; at 1.2 µM -1% | [2]; at 3.7 µM 3% | [2]; at 11.0 µM -2% | [2]; at 33.0 µM -2% | [3]; at 1.2 µM 6% | [3]; at 3.7 µM 7% | [3]; at 11.0 µM 12% | [3]; at 33.0 µM 7% | [3]; at 100.0 µM 4% | [4]; at 1.2 µM -5% | [4]; at 3.7 µM -6% | [4]; at 11.0 µM -4% | [4]; at 33.0 µM -2% | [5]; at 1.2 µM 0% | [5]; at 3.7 µM 1% | [5]; [17] 2% | [5]; at 11.0 µM 0% | [5]; at 33.0 µM 9% | [5]; [18] 66% | [6]; at 1.2 µM 3% | [6]; at 3.7 µM 8% | [6]; [17] 4% | [6]; at 11.0 µM 9% | [6]; at 33.0 µM 15% | [6]; [18] 63% | [7]; at 1.2 µM -3% | [7]; at 3.7 µM -4% | [7]; at 11.0 µM -4% | [7]; at 33.0 µM 1% | [8]; [17] 4% | [9]; at 1.2 µM -6% | [9]; at 3.7 µM -12% | [9]; at 11.0 µM -2% | [9]; at 33.0 µM 4% | [10]; [17] 5% | [10]; [18] 51% | [11]; at 1.2 µM -4% | [11]; at 3.7 µM -1% | [11]; [17] -4% | [11]; at 11.0 µM 1% | [11]; at 33.0 µM 6% | [11]; [18] 67% | [11]; at 50.0 µM 43% | [12]; at 1.2 µM -2% | [12]; at 3.7 µM 0% | [12]; at 11.0 µM -2% | [12]; at 33.0 µM 1% | [13]; at 1.2 µM 3% | [13]; at 3.7 µM 2% | [13]; at 11.0 µM 3% | [13]; at 33.0 µM 6% | [14]; at 1.2 µM 2% | [14]; at 3.7 µM 2% | [14]; at 11.0 µM 4% | [14]; at 33.0 µM 18% | [15]; [17] -6% | [16]; at 1.2 µM 1% | [16]; at 3.7 µM -2% | [16]; at 11.0 µM 1% | [16]; at 33.0 µM 15%

— PubChem BioAssay (NCI)
